Reference: PubChem BioAssay (EPA / NIEHS)
Active and inactive are the calls of the source. How the source made its calls: active means hit-call score of the fitted dose curve at least 0.9, where 1 is the maximum; inactive means score below 0.9.

Legend:
[1] = read-out: Tissue Factor, F3 (gene 2152); experiment: BSK_CASM3C_TissueFactor: BioMAP Diversity Plus: CASM3C Assay for Tissue Factor Biomarker Activity (AID 2283052); settings: primary human coronary artery smooth muscle cells; actives raise or lower the signal;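 further: cell surface tissue factor protein level read by ELISA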
[2] = read-out: Interferon-gamma inducible Protein 10 (IP10), CXCL10 (gene 3627); experiment: BSK_hDFCGF_IP10: BioMAP Diversity Plus: hDFCGF Assay for Interferon-gamma inducible Protein 10 (IP10) Biomarker Activity (AID 2283053); settings: primary human foreskin fibroblasts; actives raise or lower the signal
In short: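 Primary foreskin fibroblasts, human; 24 h compound exposure; IP-10 by ELISA; bidirectional fit vs DMSO.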

[3] = read-out: Urokinase-type plasminogen activator receptor (uPAR), PLAUR (gene 5329); experiment: BSK_CASM3C_uPAR: BioMAP Diversity Plus: CASM3C Assay for Urokinase-type plasminogen activator receptor (uPAR) Biomarker Activity (AID 2283054); settings: primary human coronary artery smooth muscle cells; actives raise or lower the signal;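 further: cell-surface uPAR protein level quantified by ELISA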
[4] = read-out: Vascular cell adhesion molecule 1 (VCAM1), VCAM1 (gene 7412); experiment: BSK_CASM3C_VCAM1: BioMAP Diversity Plus: CASM3C Assay for Vascular cell adhesion molecule 1 (VCAM1) Biomarker Activity (AID 2283055); settings: primary human coronary artery smooth muscle cells; actives raise or lower the signal;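 further: VCAM-1 protein level quantified by ELISA on the cells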
[5] = read-out: Epidermal growth factor receptor (EGFR), EGFR (gene 1956); experiment: BSK_hDFCGF_EGFR: BioMAP Diversity Plus: hDFCGF Assay for Epidermal growth factor receptor (EGFR) Biomarker Activity (AID 2283057); settings: primary human foreskin fibroblasts; actives raise or lower the signal
In short: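 hDFCGF system, primary human foreskin fibroblasts; compound 24 h; EGFR measured by ELISA; DMSO = negative control/baseline; bidirectional fitting.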

[6] = read-out: Interleukin-8 (IL8), CXCL8 (gene 3576); experiment: BSK_hDFCGF_IL8: BioMAP Diversity Plus: hDFCGF Assay for Interleukin-8 (IL8) Biomarker Activity (AID 2283058); settings: primary human foreskin fibroblasts; actives raise or lower the signal
In short: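 Cells used are human skin primary fibroblasts. Chemical is added, cultures run 24 h, then IL-8 is quantified by ELISA, and gain or loss versus DMSO control is fitted in both directions.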

[7] = BSK_hDFCGF_Proliferation: Cell Proliferation Assessment in the BioMAP Diversity Plus: hDFCGF Assay (AID 2283059); settings: primary human foreskin fibroblasts;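 further: curves fitted for both rise and fall of signal versus DMSO baseline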
In short: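 Primary human foreskin fibroblasts, sub-confluent; […]; 10% TCA fix, 0.1% SRB stain, A560 total protein. Gain/loss fitted bidirectionally vs DMSO control.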

[8] = read-out: Macrophage colony-stimulating factor (MCSF), CSF1 (gene 1435); experiment: BSK_hDFCGF_MCSF: BioMAP Diversity Plus: hDFCGF Assay for Macrophage colony-stimulating factor (MCSF) Biomarker Activity (AID 2283060); settings: primary human foreskin fibroblasts; actives raise or lower the signal
In short: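 Primary human foreskin fibroblasts dosed with chemical; 24 h later, M-CSF quantified by ELISA; curves fitted in both directions vs DMSO negative control.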

[9] = BSK_hDFCGF_SRB: Viability Assessment in the BioMAP Diversity Plus: hDFCGF Assay (AID 2283061); settings: primary human foreskin fibroblasts;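 further: cells exposed to compound for 24 h before the read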
In short: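 Readout is SRB absorbance at 560 nm, reflecting total protein in parallel cultures of human foreskin fibroblasts harvested 24 h after chemical dosing. Activity was fitted bidirectionally relative to DMSO.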

[10] = read-out: TIMP metallopeptidase inhibitor 1 (TIMP1), TIMP1 (gene 7076); experiment: BSK_hDFCGF_TIMP1: BioMAP Diversity Plus: hDFCGF Assay for TIMP metallopeptidase inhibitor 1 (TIMP1) Biomarker Activity (AID 2283062); settings: primary human foreskin fibroblasts; actives raise or lower the signal
In short: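 Human skin fibroblasts (primary), hDFCGF system; compound exposure 24 h; TIMP-1 by ELISA; bidirectional fit vs DMSO negative control; overt cytotoxicity by SRB in parallel wells.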

[11] = read-out: Monokine induced gamma interferon (MIG), CXCL9 (gene 4283); experiment: BSK_hDFCGF_MIG: BioMAP Diversity Plus: hDFCGF Assay for Monokine induced gamma interferon (MIG) Biomarker Activity (AID 2283063); settings: primary human foreskin fibroblasts; actives raise or lower the signal
In short: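 Chemicals were added to primary human foreskin fibroblast cultures, which were sampled 24 h later. MIG levels were then quantified by ELISA and responses fitted in both directions relative to DMSO.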

[12] = read-out: Matrix Metallopeptidase 1 (MMP1), MMP1 (gene 4312); experiment: BSK_hDFCGF_MMP1: BioMAP Diversity Plus: hDFCGF Assay for Matrix Metallopeptidase 1 (MMP1) Biomarker Activity (AID 2283064); settings: primary human foreskin fibroblasts; actives raise or lower the signal
In short: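 Primary human foreskin fibroblasts in the hDFCGF system were dosed with test chemical, and MMP1 was measured by ELISA 24 h later. Values come from bidirectional curve fitting against the DMSO baseline.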

[13] = read-out: Vascular cell adhesion molecule 1 (VCAM1), VCAM1 (gene 7412); experiment: BSK_hDFCGF_VCAM1: BioMAP Diversity Plus: hDFCGF Assay for Vascular cell adhesion molecule 1 (VCAM1) Biomarker Activity (AID 2283065); settings: primary human foreskin fibroblasts; actives raise or lower the signal
In short: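 Human foreskin fibroblast primary cells, chemical exposure 24 h; VCAM-1 by ELISA; bidirectional fit, DMSO = negative control/baseline.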

[14] = read-out: Plasminogen activator inhibitor-1 (PAI1), SERPINE1 (gene 5054); experiment: BSK_hDFCGF_PAI1: BioMAP Diversity Plus: hDFCGF Assay for Plasminogen activator inhibitor-1 (PAI1) Biomarker Activity (AID 2283066); settings: primary human foreskin fibroblasts; actives raise or lower the signal
In short: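 Primary dermal fibroblasts (human foreskin), hDFCGF system; compound 24 h; PAI-1 by ELISA; bidirectional fit vs DMSO control.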

[15] = read-out: Intercellular Adhesion Molecule 1 (ICAM1), ICAM1 (gene 3383); experiment: BSK_KF3CT_ICAM1: BioMAP Diversity Plus: KF3CT Assay for Intercellular Adhesion Molecule 1 (ICAM1) Biomarker Activity (AID 2283067); settings: primary human keratinocytes with fibroblasts; actives raise or lower the signal
In short: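 ICAM-1 levels are measured by ELISA 24 h after dosing a primary human co-culture of keratinocytes and foreskin fibroblasts. Activity in either direction is fitted relative to DMSO vehicle.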

[16] = read-out: Interferon-gamma inducible Protein 10 (IP10), CXCL10 (gene 3627); experiment: BSK_KF3CT_IP10: BioMAP Diversity Plus: KF3CT Assay for Interferon-gamma inducible Protein 10 (IP10) Biomarker Activity (AID 2283068); settings: primary human keratinocytes with fibroblasts; actives raise or lower the signal
In short: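 In a primary skin co-culture of keratinocytes and fibroblasts, IP-10 is quantified by ELISA at 24 h after dosing. SRB staining of parallel wells monitors overt toxicity. Curves are fitted both directions against DMSO.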

[17] = BSK_KF3CT_SRB: Viability Assessment in the BioMAP Diversity Plus: KF3CT Assay (AID 2283069); settings: primary human keratinocytes with fibroblasts;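 further: total protein by sulforhodamine B staining as a cytotoxicity measure; read 24 h after compound addition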
In short: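 Human primary keratinocyte plus foreskin fibroblast co-culture exposed to chemicals for 24 h. Total protein measured by 0.1% sulforhodamine B staining after 10% TCA fixation, read at 560 nm; bidirectional fitting versus DMSO baseline.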

[18] = read-out: Interleukin-1 alpha (IL1a), IL1A (gene 3552); experiment: BSK_KF3CT_IL1a: BioMAP Diversity Plus: KF3CT Assay for Interleukin-1 alpha (IL1a) Biomarker Activity (AID 2283070); settings: primary human keratinocytes with fibroblasts; actives raise or lower the signal
In short: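 Human keratinocyte plus foreskin fibroblast primary co-culture, sampled 24 h after chemical dosing. IL-1a measured by ELISA; responses fitted bidirectionally against DMSO baseline (negative control), so gain or loss of signal both count.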

[19] = read-out: TIMP metallopeptidase inhibitor 2 (TIMP2), TIMP2 (gene 7077); experiment: BSK_KF3CT_TIMP2: BioMAP Diversity Plus: KF3CT Assay for TIMP metallopeptidase inhibitor 2 (TIMP2) Biomarker Activity (AID 2283071); settings: primary human keratinocytes with fibroblasts; actives raise or lower the signal
In short: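 Cells: human keratinocytes co-cultured with foreskin fibroblasts. Treat with chemical, 24 h. Measure TIMP-2 by ELISA; fit curves bidirectionally vs DMSO baseline.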

[20] = read-out: Collagen III, COL3A1 (gene 1281); experiment: BSK_hDFCGF_CollagenIII: BioMAP Diversity Plus: hDFCGF Assay for Collagen III Biomarker Activity (AID 2283056); settings: primary human foreskin fibroblasts; actives raise or lower the signal
In short: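 ELISA read-out of collagen III from human skin fibroblast cultures sampled 24 h post-dosing. Values were derived by bidirectional fitting relative to the DMSO vehicle control.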

Measured: AC50

O=C(O)c1ccccc1
not listed: [20]
inactive: all other assays above

COc1c(Cl)ccc(Cl)c1C(=O)O
not listed: [20]
inactive: all other assays above

CCCCOC(=O)[C@@H](C)Oc1ccc(Oc2ccc(C(F)(F)F)cn2)cc1
not listed: [7]
inactive: all other assays above

CCN(CC)C(=O)c1cccc(C)c1
not listed: [7]
inactive: all other assays above

O=C(O)C1(C(=O)Nc2ccc(Cl)cc2Cl)CC1
active: [20] 24.5 µM
not listed: [7]
inactive: all other assays above

C=CCOC(Cn1ccnc1)c1ccc(Cl)cc1Cl (centres undefined)
active: [2] 27 µM | [10] 30 µM | [14] 13.9 µM | [16] 5.07 µM
not listed: [7]
inactive: all other assays above
